# PubChem BioAssay AID2642 (Johns Hopkins Ion Channel Center, 2010)
# About 3,900 (1.3%) of roughly 310,000 compounds were called active.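 How the source made its calls: active means compounds whose thallium flux B-score, printed positive for inhibition, exceeds three library SD while starting fluorescence stays within three; inactive means the rest.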 The full list was thinned out, with actives kept by preference.
# Target: Potassium voltage-gated channel subfamily KQT member 1 (Homo sapiens) (UniProt P51787)
# Assay: KCNQ1 potassium current blockers – cell-based, thallium flux, high-throughput, primary screen (AID 2642);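 further: channel opened by potassium depolarization with thallium stimulus after 20 min compound exposure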
# Conditions: CHO-K1 KCNQ1, FluxOR thallium flux fluorescence, at 10 µM; active compounds read high
# Sequence of Potassium voltage-gated channel subfamily KQT member 1 (Homo sapiens) (P51787 whole entry, looked up): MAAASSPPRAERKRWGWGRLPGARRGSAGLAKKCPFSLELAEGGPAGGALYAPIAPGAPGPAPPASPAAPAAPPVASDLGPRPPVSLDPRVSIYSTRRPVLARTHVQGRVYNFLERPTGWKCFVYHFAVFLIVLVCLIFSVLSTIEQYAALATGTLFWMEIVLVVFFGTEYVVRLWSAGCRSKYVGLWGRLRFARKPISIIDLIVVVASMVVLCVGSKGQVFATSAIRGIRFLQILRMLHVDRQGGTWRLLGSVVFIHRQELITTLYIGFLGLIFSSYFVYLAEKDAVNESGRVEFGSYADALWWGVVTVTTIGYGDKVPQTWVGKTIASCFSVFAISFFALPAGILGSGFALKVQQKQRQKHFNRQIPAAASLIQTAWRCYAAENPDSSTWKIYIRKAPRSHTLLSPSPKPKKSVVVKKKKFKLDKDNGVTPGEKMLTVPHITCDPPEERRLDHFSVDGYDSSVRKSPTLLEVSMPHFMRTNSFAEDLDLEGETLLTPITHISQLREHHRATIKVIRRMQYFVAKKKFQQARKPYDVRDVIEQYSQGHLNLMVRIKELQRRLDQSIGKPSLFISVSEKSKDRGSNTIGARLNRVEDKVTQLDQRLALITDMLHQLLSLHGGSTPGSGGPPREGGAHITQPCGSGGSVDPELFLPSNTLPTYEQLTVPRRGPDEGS
row,Compound,B-score
1,CC(C)(C)c1ccc(CN2C(=O)CN=C(c3ccccc3)c3ccccc32)cc1,6 (active)
2,O=C1CC(=O)N(Cc2ccccc2)C(=O)N1CCCCCCN1C(=O)CC(=O)N(Cc2ccccc2)C1=O,inactive
3,Clc1ccc2nc3c(c(-c4ccccc4)c2c1)CNCC3,inactive
4,CCOc1cccc(=NC2CCCCC2)c2c(C)[nH]c(C)c12,7 (active)
5,CCN1C(=O)C(=Cc2c(C)n(CC(=O)NCC3CCCO3)c3ccccc23)C(=O)N(CC)C1=S (stereo not given),inactive
6,CC1=CC(=Cc2sc3ccccc3[n+]2C)C=C(C)O1,inactive
7,C/C=C/CC1(CC)C(=O)NC(=S)NC1=O,inactive
8,C=Cn1ccnc1P(=S)(c1cc(N(CC)CC)ns1)c1nccn1C=C,inactive
9,CN(C)c1nc(N(C)C)nc(N(C#N)CCCl)n1,inactive
10,CCOc1ccc(-c2cc(C)[n+](CCN(CC)CC)c(-c3ccc(OCC)cc3)c2)cc1,7 (active)
11,COc1ccccc1N1CCN(C(CNC(=O)Oc2ccccc2)c2cccnc2)CC1 (stereo not given),inactive
12,COC(=O)C1=C(c2ccccc2)C[C@@H]2CC[C@H]1N2C(=O)N1CCCCC1,inactive
13,O=C(Nc1cccc2ccccc12)N1CCC2(CC1)OCCO2,inactive
14,C/C(=N/O)c1ccc2ccc3ccccc3c2c1,inactive
15,CN(C)S(=O)(=O)c1cc(C(=O)N2CCC(C(=O)O)(c3ccccc3)CC2)ccc1Cl,inactive
16,O=C(N/N=C/c1c(O)n(C2CC2)c(=S)[nH]c1=O)c1ccccc1Cl,inactive
17,CSC1=NP(=S)(SC)N(C)c2nc3n(c21)CCC3 (stereo not given),inactive
18,Cc1ccc(-c2nc3ccccc3c(=O)n2-c2ccc(Br)cn2)cc1,inactive
19,CCCCCCCCCCCCn1ccc(=N)cc1,13 (active)
20,O=c1[nH]c(=O)n(-c2ccc(F)cc2)c(O)c1C=NCCN1CCCCC1,inactive
